Several values for one entry are separate records, joined by “and”; a condition that tells them apart may be missing. Identical values can stand only once. Inconclusive results are not listed. More than one record can exist for a structure, and the calls need not agree. Activity calls are given as the source filed them. Unless noted, calls come from the whole dose curve; as a rule, active = well fitted curve in the direction sought with a large enough effect in the repeat runs; inconclusive = weak or mixed curves; inactive = no such curve, though single readings can be large; an effect the other way counts as inactive or inconclusive.
What was measured:
[1] = A CellTox Green Cytotoxicity Assay to monitor cytotoxicity in HepG2 cells - 8 hour (AID 1224890); note: nearly all actives have a fitted effect of over 45% in size; note: potency is the fitted concentration of half-maximal effect
Method in brief: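 Cells and non-lytic dye reagent are dispensed together (600 HepG2 cells/well) and incubated 5 h before DMSO compound transfer. Kinetic fluorescence is then recorded in the same wells during 40 h at 37 C.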

[2] = qHTS assay to identify small molecule antagonists of the estrogen receptor alpha (ER-alpha) signaling pathway using the BG1 cell line in the presence of 0.1 nM 17-beta-estradiol - cell viability counter screen (AID 1259241); note: nearly all actives have a fitted effect of over 40% in size
Method in brief: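 The cell line endogenously expresses full-length ER-alpha and carries four EREs driving luciferase. Cells are cultured 5 days hormone-free, treated 22 hr with compounds and 0.1 nM estradiol, then viability is read by fluorescence.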

[3] = qHTS assay to identify small molecule antagonists of the androgen receptor (AR) signaling pathway using the MDA cell line in the presence of 0.5 nM R1881 - cell viability counter screen (AID 1259242); note: nearly all actives have a fitted effect of over 45% in size; note: potency is the fitted concentration of half-maximal effect
Method in brief: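 Steps: plate MDA-kb2 cells, rest 5 hr at 37C without CO2; pin in compounds in DMSO; add R1881 to 0.5 nM final; incubate 16 hr; add CellTiter-Fluor, 30 min; read fluorescence.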

[4] = qHTS assay to identify small molecule phospholipidosis (PLD) inducers (AID 1259344; active = well fitted curve in the direction sought with a large enough effect; an effect the other way counts as inactive or inconclusive)
Method in brief: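 Cells (HepG2, 900 per well) attach for 4 h, receive LipidTOX Red and compound together, incubate 24 h at 37 C, are fixed 30 min with paraformaldehyde/Hoechst, then imaged at one site per well.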

[5] = qHTS assay to identify small molecule HDAC inhibitors (AID 1259364);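 note: wild-type HCT-116 cells with endogenous class I/II HDAC activity; top concentration of the series differs between compounds; nearly all actives have a fitted effect of over 45% in size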
Method in brief: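 Cells (HCT-116, wild type) are seeded at 1,500 per well, incubated overnight, treated with compound in DMSO for 2 hr, then developed with HDAC-Glo I/II reagent for 30 min at room temperature.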

[6] = qHTS assay to identify small molecule HDAC inhibitors - cell viability counter screen (AID 1259365); note: series mostly up to about 92 µM; nearly all actives have a fitted effect of over 50% in size
Method in brief: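 Viability readout: CellTiter-Glo luminescence. Wild-type HCT-116 cells, 2hr compound treatment following overnight attachment at 37 C.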

[7] = qHTS assay to identify small molecule agonists of the sonic hedgehog signaling (Shh) pathway - cell viability counter screen (AID 1259366); note: nearly all actives have a fitted effect of over 50% in size; note: potency is the fitted concentration of half-maximal effect
Method in brief: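 Viability measured fluorometrically (CellTiter-Fluor, 1hr, 37C) in 3T3 Gli1-Luc reporter cells after 23hr compound exposure within a 24hr incubation at 37C/5% CO2.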

[8] = qHTS assay to identify small molecule antagonists of the sonic hedgehog signaling (Shh) pathway - cell viability counter screen (AID 1259367); note: nearly all actives have a fitted effect of over 55% in size
Method in brief: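 Cytotoxicity was assessed in parallel with Shh reporter activity by measuring live-cell protease fluorescence (CellTiter-Fluor) in NIH/3T3 cells stably carrying Gli1-Luc, treated with compound under conditioned medium stimulation for 23 hr plus 1 hr reagent incubation.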

[9] = qHTS assay to identify small molecule agonists of the sonic hedgehog signaling (Shh) pathway (AID 1259368; calls by dose curve;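 note: NIH/3T3-derived 3T3Gli1-Luc cells carrying a stable Gli1-driven firefly luciferase reporter; series mostly up to about 92 µM; nearly all actives have a fitted effect of over 15% in size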)
Method in brief: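 Cells of a mouse NIH/3T3 clone stably expressing luciferase under the Gli1 transcriptional response element are exposed to test chemicals for 24 hr at 37 C. Pathway activation is detected as a rise in luminescence.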

[10] = qHTS assay to identify small molecule antagonists of the sonic hedgehog signaling (Shh) pathway (AID 1259369; calls by dose curve; note: nearly all actives have a fitted effect of over 45% in size)
Method in brief: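 Cells are plated and held 4hr at 37 C, compounds (DMSO) are pinned in, conditioned medium is added to stimulate the pathway, and after 24hr luciferase reagent is added for 30min before luminescence is read.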

[11] = qHTS assay to identify small molecule agonists of the androgen receptor (AR) signaling pathway in the presence of an antagonist - cell viability counter screen (AID 1259379); note: nearly all actives have a fitted effect of over 25% in size; note: potency is the fitted concentration of half-maximal effect
Method in brief: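 Cytotoxicity is assessed by CellTiter-Fluor in MDA-kb2 cells carrying an MMTV-driven luciferase reporter. Cells receive 3.0uM nilutamide plus compounds at 15 concentrations and incubate 16 hr at 37C without CO2 before fluorescence reading.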

[12] = qHTS assay to identify small molecule agonists of the estrogen receptor beta (ER-beta) signaling pathway - cell viability counter screen (AID 1259380); note: nearly all actives have a fitted effect of over 30% in size; note: potency is the fitted concentration of half-maximal effect
Method in brief: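 Cytotoxicity is measured in parallel with the reporter screen: after 16 hr compound exposure at 37C and a 2 hr LiveBLAzer step, CellTiter-Glo is added to the same ER-beta-UAS-bla HEK293T wells and luminescence read after 30 min.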

[13] = qHTS assay to identify small molecule antagonists of the estrogen receptor beta (ER-beta) signaling pathway - cell viability counter screen (AID 1259382); note: nearly all actives have a fitted effect of over 55% in size; note: potency is the fitted concentration of half-maximal effect
Method in brief: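 Cytotoxicity counter screen multiplexed with the beta-lactamase antagonist assay: GripTite HEK293T ER-beta-bla cells were treated 16 hr with test chemicals in the presence of 1nM 17-beta-estradiol, and viability was measured by CellTiter-Glo.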

[14] = qHTS assay to identify small molecule agonists or antagonists of the thyroid stimulating hormone receptor (TSHR) signaling pathway - wild type cell line counter screen (AID 1259384; calls by dose curve)
Method in brief: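 Wild-type HEK293 cells were plated 18 h at 37 C/5% CO2, pin-dosed with compound plus Ro20-1724 medium, held 30 min at room temperature, then given cAMP-d2 and anti-cAMP-cryptate; fluorescence was read after 1 h. Fifteen concentrations, triplicate.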

[15] = target: Estrogen receptor beta (Homo sapiens) (UniProt Q92731); assay: qHTS assay to identify small molecule agonists of the estrogen receptor beta (ER-beta) signaling pathway (AID 1259377; active = well fitted activation curve with a large enough effect in the signal ratio in the repeat runs, not every such curve was filed as active; the % refers to the signal ratio)
Estrogen receptor beta (Homo sapiens), sequence (Q92731 whole entry, looked up): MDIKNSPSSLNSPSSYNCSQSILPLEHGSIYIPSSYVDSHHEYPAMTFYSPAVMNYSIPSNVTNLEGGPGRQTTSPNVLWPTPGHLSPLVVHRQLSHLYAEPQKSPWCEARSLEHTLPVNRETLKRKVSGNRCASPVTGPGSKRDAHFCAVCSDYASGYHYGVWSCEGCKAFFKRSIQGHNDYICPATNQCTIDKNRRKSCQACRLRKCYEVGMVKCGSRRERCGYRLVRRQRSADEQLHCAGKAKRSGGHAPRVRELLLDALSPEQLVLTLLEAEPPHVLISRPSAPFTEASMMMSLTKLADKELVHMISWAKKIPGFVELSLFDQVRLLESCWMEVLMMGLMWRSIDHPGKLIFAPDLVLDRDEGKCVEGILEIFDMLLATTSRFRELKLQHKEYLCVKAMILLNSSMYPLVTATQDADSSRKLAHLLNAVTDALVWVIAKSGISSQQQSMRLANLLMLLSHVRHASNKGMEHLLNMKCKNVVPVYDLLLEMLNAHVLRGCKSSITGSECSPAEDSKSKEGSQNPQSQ
Method in brief: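 A UAS-controlled beta-lactamase reporter in ER-beta-UAS-bla HEK293T cells reports receptor activation. Compounds act for 16 hr at 37C in 2% charcoal-stripped serum, and a FRET substrate is read by fluorescence after 2 hours.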

[16] = target: Estrogen receptor beta (Homo sapiens) (UniProt Q92731); assay: qHTS assay to identify small molecule antagonists of the estrogen receptor beta (ER-beta) signaling pathway (AID 1259378; active = well fitted inhibition curve with a large enough effect in the signal ratio in the repeat runs, not every such curve was filed as active; the % refers to the signal ratio; note: potency is the fitted concentration of half-maximal effect)
Method in brief: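 ER-beta-UAS-bla HEK293T (GripTite) cells in 2% charcoal-stripped FBS medium were preincubated 6 hr at 37C, dosed with compound, then stimulated with 1 nM E2 (final) for 16 hr; beta-lactamase reporter read by B/G FRET fluorescence after 2 hr substrate loading.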

[17] = target: Androgen receptor (Homo sapiens) (UniProt P10275); assay: qHTS assay to identify small molecule agonists of the androgen receptor (AR) signaling pathway in the presence of an antagonist (AID 1259381; calls by dose curve; note: nearly all actives have a fitted effect of over 15% in size)
Androgen receptor (Homo sapiens), sequence (P10275 whole entry, looked up): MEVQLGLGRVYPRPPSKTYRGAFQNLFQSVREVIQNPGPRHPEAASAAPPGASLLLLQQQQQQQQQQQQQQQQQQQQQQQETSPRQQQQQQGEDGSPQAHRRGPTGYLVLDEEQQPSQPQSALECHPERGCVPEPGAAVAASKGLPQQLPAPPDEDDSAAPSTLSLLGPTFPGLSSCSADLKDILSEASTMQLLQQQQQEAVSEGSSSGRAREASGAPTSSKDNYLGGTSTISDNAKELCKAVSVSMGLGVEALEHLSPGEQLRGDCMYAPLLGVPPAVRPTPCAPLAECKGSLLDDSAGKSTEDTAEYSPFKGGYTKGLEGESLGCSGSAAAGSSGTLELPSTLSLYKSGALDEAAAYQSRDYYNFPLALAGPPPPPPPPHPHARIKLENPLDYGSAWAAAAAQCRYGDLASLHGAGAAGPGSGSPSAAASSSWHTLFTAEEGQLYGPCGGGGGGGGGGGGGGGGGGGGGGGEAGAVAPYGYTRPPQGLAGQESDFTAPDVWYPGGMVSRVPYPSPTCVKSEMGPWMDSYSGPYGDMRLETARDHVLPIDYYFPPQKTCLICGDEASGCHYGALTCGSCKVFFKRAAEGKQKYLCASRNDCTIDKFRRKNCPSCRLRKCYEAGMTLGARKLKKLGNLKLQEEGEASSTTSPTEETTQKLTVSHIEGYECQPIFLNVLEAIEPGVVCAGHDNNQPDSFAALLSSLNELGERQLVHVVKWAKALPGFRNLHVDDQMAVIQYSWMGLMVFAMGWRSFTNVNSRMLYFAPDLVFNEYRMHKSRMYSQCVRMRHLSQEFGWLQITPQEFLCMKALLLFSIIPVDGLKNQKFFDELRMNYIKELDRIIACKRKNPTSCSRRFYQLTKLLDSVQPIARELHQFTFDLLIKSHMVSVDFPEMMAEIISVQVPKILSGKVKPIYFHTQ
Method in brief: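 Agonist-mode confirmation screen: human MDA-kb2 cells stably expressing luciferase under an MMTV promoter bearing AR and GR response elements, co-treated with 3.0uM nilutamide (final). Luminescence measured after 16hr compound incubation.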

[18] = target: Estrogen receptor (Homo sapiens) (UniProt P03372); assay: qHTS assay to identify small molecule agonists of the estrogen receptor alpha (ER-alpha) signaling pathway in the presence of an antagonist (AID 1259383; calls by dose curve; note: top concentration of the series differs between compounds; nearly all actives have a fitted effect of over 15% in size)
Estrogen receptor (Homo sapiens), sequence (P03372 whole entry, looked up): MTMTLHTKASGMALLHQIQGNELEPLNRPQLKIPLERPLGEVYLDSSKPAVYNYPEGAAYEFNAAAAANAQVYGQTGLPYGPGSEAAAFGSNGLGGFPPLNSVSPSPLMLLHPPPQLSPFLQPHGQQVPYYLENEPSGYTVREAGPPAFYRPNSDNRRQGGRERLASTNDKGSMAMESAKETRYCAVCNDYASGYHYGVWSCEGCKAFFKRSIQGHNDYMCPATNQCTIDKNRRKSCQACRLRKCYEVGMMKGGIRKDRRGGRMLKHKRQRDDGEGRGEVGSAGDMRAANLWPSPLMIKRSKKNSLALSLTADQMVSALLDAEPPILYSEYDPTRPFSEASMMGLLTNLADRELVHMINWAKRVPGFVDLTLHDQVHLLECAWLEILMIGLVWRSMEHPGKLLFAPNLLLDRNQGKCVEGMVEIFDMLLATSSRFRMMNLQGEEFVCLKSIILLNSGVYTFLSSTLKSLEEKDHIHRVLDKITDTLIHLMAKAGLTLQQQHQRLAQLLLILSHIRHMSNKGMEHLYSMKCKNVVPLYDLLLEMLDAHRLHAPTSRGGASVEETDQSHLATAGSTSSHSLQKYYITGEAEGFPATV
Method in brief: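 Agonist-mode confirmation in the presence of the ER antagonist ICI-182,780 at 10.0nM final. Breast-derived VM7Luc4E2 reporter cells were exposed to compounds for 22hr, and ERE-driven luciferase was quantified by luminescence.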

Measured: Potency

O=C1NC(=O)C(c2ccccc2)(c2ccccc2)N1
inactive and 23.9 µM (active): [1]
not listed: [15] | [16] | [17] | [18]
inactive: all other assays above

CC(O)(P(=O)(O)O)P(=O)(O)O
not listed: [8] | [15] | [16] | [17] | [18]
inactive: all other assays above

C1CCC(C(CC2CCCCN2)C2CCCCC2)CC1 (stereo unspecified)
active: [1] 23.9 µM | [3] 26.6 µM | [7] 13.3 µM | [16] 18.8 µM | [11] 29.8 µM | [12] 23.7 µM | [13] 18.8 µM
not listed: [8] | [10]
inactive: all other assays above

CC1(C)S[C@@H]2[C@H](NC(=O)[C@H](N)c3ccccc3)C(=O)N2[C@H]1C(=O)O
not listed: [4] | [15] | [16] | [17] | [18]
inactive: all other assays above
